Experimental findings from PubChem BioAssay (NCI) are described below.

SMILES strings stand for the structures. This is part of a sample that, as a whole, favours compounds with a hit. Of some 83,000 tested, about 20% had one in any assay.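 The endpoint reported here, percent growth, reads 100 for growth as untreated, 0 for no net growth and -100 for all cells dead.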 Values without a mark were called inactive. Activity calls are given as the source filed them. The calls were made as follows: active = growth percent below 10; inactive = the rest.

Some test systems named below: NCI-H23 lung; NCI-H226 lung; NCI-H322M lung; HOP-62 NSCLC; HOP-92 NSCLC; NCI-H522 lung; A549/ATCC NSCLC; 786-0 renal; COLO 205 colon; DU-145 prostate; K-562 leukemia; MALME-3M melanoma; MDA-MB-231 breast; RXF 393 renal; SF-268 CNS; UACC-257 melanoma; M14 melanoma; SF-295 CNS; SF-539 CNS; NCI-H460 lung.
Common to all, as to assay: NCI-60 one-dose screen, 48 h (100 = growth as untreated, 0 = no growth, -100 = all killed)
Details in all cases: 10 µM unless noted

In the case of `COc1ccc(-c2cnnn2-c2nonc2-n2cccc2)cc1OC`, the growth with NCI-H23 lung was 67.8%; in the assay with NCI-H226 lung, 88.8%; in the assay on NCI-H322M lung it was 96.8%; in the assay on HOP-62 NSCLC, 55.8%; with HOP-92 NSCLC it was 72%; in the assay with NCI-H522 lung, 27.4%. For the same compound, the growth in the assay on A549/ATCC NSCLC is 47.2%; in the assay on 786-0 renal, 88.3%; in the assay with COLO 205 colon it was 44.4%; in the assay with DU-145 prostate, 80.9%; in the assay with K-562 leukemia, 3.29% (active); in the assay with MALME-3M melanoma it was 25.1%. In addition, the growth was 65.7% with MDA-MB-231 breast; 75.6% with RXF 393 renal; 71.8% in the assay on SF-268 CNS; 79.6% with UACC-257 melanoma; 39.9% in the assay with M14 melanoma.
Regarding `S=c1[nH]nc(-c2cc3ccc2CCc2ccc(cc2)CC3)n1C1CC1`, the growth with NCI-H23 lung is 97.8%; in the assay with NCI-H226 lung, 108%; in the assay with NCI-H322M lung, 105%; in the assay on HOP-62 NSCLC, 104%; in the assay with HOP-92 NSCLC, 96.1%; in the assay on NCI-H522 lung it was 89.6%. In addition, the growth in the assay on A549/ATCC NSCLC is 108%; in the assay with COLO 205 colon, 113%; in the assay on DU-145 prostate it was 108%; in the assay with K-562 leukemia it was 97.9%; in the assay on MALME-3M melanoma it was 97%; in the assay on MDA-MB-231 breast it was 99.5%. Further, the growth was 105% in the assay with RXF 393 renal; 103% in the assay on SF-268 CNS; 93.8% in the assay on SF-295 CNS; 98% in the assay on SF-539 CNS; 105% in the assay on UACC-257 melanoma; 97.8% in the assay with M14 melanoma.
For `CCN1CCN(CC(=O)N2c3cccc4cccc(c34)N(C(=O)CN3CCN(CC)CC3)C2c2cn(-c3ccccc3)nc2-c2cccc([N+](=O)[O-])c2)CC1`, the growth is 13.7% with NCI-H23 lung; -28.3% (active) with NCI-H226 lung; 25.3% in the assay on NCI-H322M lung; 0.226% (active) with HOP-62 NSCLC; 61.4% with HOP-92 NSCLC; -64.7% (active) in the assay on NCI-H522 lung. For the same compound, the growth in the assay on A549/ATCC NSCLC is 12.9%; with COLO 205 colon it was -66.9% (active); in the assay with DU-145 prostate it was 28.3%; in the assay with K-562 leukemia it was -52.9% (active); in the assay on MALME-3M melanoma, -91.3% (active); with MDA-MB-231 breast it was -66.1% (active). For the same compound, the growth in the assay with RXF 393 renal was 3.79% (active); in the assay on SF-268 CNS it was 16.6%; in the assay with SF-295 CNS it was -50.3% (active); in the assay with SF-539 CNS, -89.2% (active); with UACC-257 melanoma it was -83.1% (active); in the assay on M14 melanoma it was -81.6% (active).
As to `Cc1ccc(-c2cc3nc(C(Cl)Cl)nc(-c4ccccc4C)n3n2)cc1`, the growth in the assay with NCI-H23 lung was 74%; in the assay with NCI-H226 lung it was 100%; in the assay on NCI-H322M lung, 86.6%; in the assay with HOP-62 NSCLC, 68.3%; with HOP-92 NSCLC it was 64.7%; in the assay on NCI-H522 lung, 69.9%. The growth with A549/ATCC NSCLC was 23.3%; in the assay with 786-0 renal, 84.1%; with COLO 205 colon, 54.1%; in the assay on DU-145 prostate, 46.9%; in the assay with K-562 leukemia, 17.9%; in the assay with MALME-3M melanoma, 72.8%. Besides, the growth in the assay on MDA-MB-231 breast was 66.8%; in the assay with RXF 393 renal, 22.8%; with SF-268 CNS it was 92.6%; with SF-295 CNS it was 77.3%; in the assay on SF-539 CNS it was 86.5%; with UACC-257 melanoma, 101%. For the same compound, the growth with M14 melanoma was 93.8%.
`N[C@H]1CN(C(=O)c2cc3cc(Br)c(F)c(F)c3[nH]2)C[C@@H]1O`: the growth in the assay on NCI-H23 lung was 96.3%; in the assay with NCI-H226 lung, 83.7%; with NCI-H322M lung, 89.5%; in the assay on HOP-62 NSCLC it was 99.9%; with HOP-92 NSCLC, 79.2%; with NCI-H522 lung, 95.1%. Besides, the growth is 101% in the assay with A549/ATCC NSCLC; 86.2% with 786-0 renal; 118% with COLO 205 colon; 112% in the assay with DU-145 prostate; 104% in the assay with K-562 leukemia; 101% in the assay with MALME-3M melanoma. The growth in the assay with MDA-MB-231 breast was 92%; with RXF 393 renal, 103%; in the assay with SF-268 CNS it was 88.5%; in the assay with SF-295 CNS, 104%; with SF-539 CNS, 96%; in the assay with UACC-257 melanoma it was -76.6% (active). For the same compound, the growth with M14 melanoma was 97.2%.
Turning to `c1cc2[nH]ncc2cc1-c1nc2ccc3[nH]ncc3c2c2c1CCC2`, the growth in the assay on NCI-H23 lung was 70.2%; with NCI-H226 lung, 42.5%; in the assay with NCI-H322M lung it was 58%; in the assay with HOP-62 NSCLC, 47.6%; with HOP-92 NSCLC, 42.5%; with NCI-H522 lung, 6.78% (active). For the same compound, the growth was 39.4% in the assay with A549/ATCC NSCLC; 49.7% in the assay on 786-0 renal; 25.7% in the assay on COLO 205 colon; 54.3% with DU-145 prostate; 15.4% in the assay on K-562 leukemia; 47.3% in the assay on MALME-3M melanoma. In addition, the growth is 70.2% in the assay with MDA-MB-231 breast; 19.5% in the assay on RXF 393 renal; 56.2% in the assay on SF-268 CNS; 80.6% in the assay with SF-295 CNS; 45% in the assay on SF-539 CNS; 65.8% in the assay with UACC-257 melanoma. In addition, the growth in the assay on M14 melanoma was 21%.
In the case of `Cc1ccc(CSC(=N)N)cc1C`, the growth was 108% in the assay with NCI-H23 lung; 104% in the assay on NCI-H226 lung; 111% in the assay with NCI-H322M lung; 110% in the assay with HOP-62 NSCLC; 109% in the assay on NCI-H460 lung; 67.4% with HOP-92 NSCLC. Further, the growth was 101% in the assay on NCI-H522 lung; 103% in the assay on 786-0 renal; 107% in the assay with COLO 205 colon; 108% in the assay on DU-145 prostate; 111% in the assay on MALME-3M melanoma; 99.2% with MDA-MB-231 breast. Besides, the growth in the assay with RXF 393 renal was 103%; with SF-268 CNS, 104%; in the assay with SF-295 CNS, 111%; in the assay with SF-539 CNS, 114%; in the assay on UACC-257 melanoma, 119%; in the assay with M14 melanoma, 105%.
Regarding `O=S(=O)(NCCNc1nccc(-c2c(-c3ccc(O)cc3)nc3sccn23)n1)c1cccc2ccccc12`, the growth in the assay on NCI-H23 lung is 98.1%; in the assay with NCI-H226 lung, 102%; in the assay with NCI-H322M lung, 98.1%; with HOP-62 NSCLC, 106%; in the assay on HOP-92 NSCLC, 94.9%; with NCI-H522 lung it was 91.5%. The growth with A549/ATCC NSCLC is 98.2%; in the assay with 786-0 renal, 96.6%; in the assay on COLO 205 colon, 109%; in the assay on DU-145 prostate it was 115%; in the assay on K-562 leukemia it was 91.4%; in the assay on MALME-3M melanoma, 100%. The growth in the assay with MDA-MB-231 breast is 110%; in the assay with RXF 393 renal, 104%; in the assay on SF-268 CNS it was 99%; in the assay on SF-539 CNS, 100%; with UACC-257 melanoma, 94.4%; in the assay with M14 melanoma, 105%.
In the case of `NC(N)=N/N=C/c1ccc(-c2ccc(-c3cc(Cl)cc(Cl)c3)s2)cc1`, the growth in the assay with NCI-H23 lung was -39.2% (active); in the assay with NCI-H226 lung it was 87.1%; in the assay with NCI-H322M lung, 72.6%; with HOP-62 NSCLC, 25.2%; in the assay with HOP-92 NSCLC it was 30%; in the assay with NCI-H522 lung, -0.199% (active). In addition, the growth in the assay on A549/ATCC NSCLC was -71.1% (active); in the assay with 786-0 renal, -83.5% (active); with COLO 205 colon it was -12.9% (active); with DU-145 prostate it was -45.9% (active); with K-562 leukemia, -25.2% (active); in the assay with MALME-3M melanoma, 100%. Besides, the growth in the assay with MDA-MB-231 breast was -30.4% (active); in the assay on RXF 393 renal, 27.4%; in the assay on SF-268 CNS, 73.5%; in the assay with SF-295 CNS, 75.9%; in the assay with SF-539 CNS, -3.6% (active); in the assay on UACC-257 melanoma it was 106%. Also, the growth with M14 melanoma is 93.9%.
